# Hits are enriched below; roughly 6% of the tested compounds scored in any of these assays.
# D1 antag – Antagonist of Human D 1 Dopamine Receptor: qHTS. HEK293 TREx D1 cells, calcium flux, dopamine EC80; hits give low values. activity change, negative = inhibition, % at 10 µM. 3.2% of 360,000 active. AID 504652, 2011; in the data active = activity change below about -30%; note: % is set by controls: 0 for no effect and ±100 for the full control effect
# Target sequence (P21728 whole entry, looked up): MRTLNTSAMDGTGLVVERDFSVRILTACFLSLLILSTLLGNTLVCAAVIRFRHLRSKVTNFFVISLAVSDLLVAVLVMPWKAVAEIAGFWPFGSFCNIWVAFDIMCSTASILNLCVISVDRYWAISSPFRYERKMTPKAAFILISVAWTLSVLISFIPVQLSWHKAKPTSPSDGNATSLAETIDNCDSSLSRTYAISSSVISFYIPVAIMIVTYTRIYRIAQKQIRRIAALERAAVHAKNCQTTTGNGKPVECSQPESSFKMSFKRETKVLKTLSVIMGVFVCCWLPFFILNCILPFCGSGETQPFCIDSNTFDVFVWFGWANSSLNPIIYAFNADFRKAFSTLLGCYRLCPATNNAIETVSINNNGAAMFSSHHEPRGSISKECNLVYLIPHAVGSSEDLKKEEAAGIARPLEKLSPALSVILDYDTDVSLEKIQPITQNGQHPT
#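 Tetracycline-induced HEK293 Trex D1 cells, force-coupled to calcium, dye-loaded; compounds added and read 180 s, then EC80 dopamine added and calcium flux tracked kinetically another 180 s.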
# Chronic BCR inh – qHTS Assay to Find Inhibitors of Chronic Active B-Cell Receptor Signaling; ABC-DLBCL IkBa-CBG/CBR reporter, luminescence ratio, 4 h; Potency, µM (titrated, usually from 46.1 µM), for inactives: at the highest dose activity change, negative = inhibition, usual class: inhibitors; 0.05% of 340,000 active; active = well fitted inhibition curve with a large enough effect in the signal ratio, with a control signal flat, not every such curve was filed as active; inconclusive = small, poorly fitted or top-dose-only effect, or effect the other way, or a change in a side signal; the % refers to the signal ratio;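 note: potency is the fitted concentration of half-maximal effect; plate controls were basal doxycycline-induced cells for no effect and cells given 10 µM MG132 for full effect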
#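 Concentration-response series (up to 46 uM) were applied to TMD8 dual-reporter cells for 4 h at 37C with doxycycline. Green/red ratio, after filter-overlap correction, defined %Activity; red signal alone was normalised to basal cells and zero luminescence.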
# D3 ag – qHTS of D3 Dopamine Receptor Agonist: qHTS | D(3) dopamine receptor (Homo sapiens), P35462 | D3R DiscoveRx beta-arrestin cells, luminescence, 90 min | max activation, % | 0.58% of 410,000 active | AID 652048, 2013; in the data active = max activation above about 30%; note: 0% is about no effect
#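 Agonist mode: compounds and dopamine controls were applied to plated cells for 90 min at 37 degrees C after an overnight attachment at 1500 cells/well. Luminescent read-out followed 30 - 60 minutes at room temperature with DiscoveRx detection reagent.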
# D3 antag – qHTS of D3 Dopamine Receptor Antagonist: qHTS; D3R cells, DiscoveRx beta-arrestin luminescence, antagonist mode; hits give low values; max response, negative = inhibition, %; 2.5% of 360,000 active; AID 652054, 2013; in the data active = max response below about -50%; inconclusive = no clear call, values can overlap the other calls; note: % is set by controls: 0 for no effect and ±100 for the full control effect
#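 Cells expressing the human receptor were seeded at 1500 cells/well, incubated overnight at 37 degrees C in 5% CO2, then exposed to library compounds with dopamine controls for 90 minutes at 37 degrees C before luminescent detection.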
# D1 ag – Allosteric Agonists of the Human D1 Dopamine Receptor: qHTS; HEK293 T-REx D1 cells, calcium flux, agonist mode; activation, % at 2 µM; 1% of 360,000 active; in the data active = activation above about 30%; note: 0% is about no effect
#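 Inducible HEK293 T-REx D1 cells, force-coupled to calcium signalling, were plated at 4000 cells/well with tetracycline and held overnight at 30 C. After no-wash calcium dye loading, compound-evoked calcium rise over 180 s flagged agonists.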
# D1 PAM – Potentiators of Human D1 Dopamine Receptor: qHTS; potentiation, % at 10 µM; HEK293 TREx D1 cells, calcium flux, dopamine EC20 potentiation; 0.036% of 360,000 active; in the data active = potentiation above about 30%; note: 0% is about no effect
# * = called active by the depositor; ? = inconclusive; nt = no result given; ! = not confirmed by another sample.
SMILES,D1 antag,Chronic BCR inh,D3 ag,D3 antag,D1 ag,D1 PAM
COc1ccccc1CNC(=O)C1CCCN(c2nnc(-n3c(C)ccc3C)s2)C1 (stereo not given),6.2,nt,-12.3,nt,-1.4,-0.1
Cc1ccc(N(C)S(=O)(=O)c2cccc(C(=O)NC3=NCCS3)c2)cc1,nt,-4.8%,-1.0,9.5,-0.2,-2.0
FC(F)(F)c1cccc(NC(=S)NNC(=S)Nc2cccc(C(F)(F)F)c2)c1,-33.6*,?,nt,nt,2.3,-4.8
O=c1[nH]c2ccc(NCc3ccc(-c4ccc(Br)cc4)o3)cc2[nH]1,-7.1,nt,20.7,nt,-0.3,-1.6
Cc1cc(NS(=O)(=O)c2ccc(NC(=S)NC(=O)c3cccnc3)cc2)no1,8.7,1.6%,-14.6,-51.0*,-0.9,-1.1
NC1=NC(=O)/C(=C/c2ccsc2)S1,-33.5*,?,-1.7,12.8,0.8,-1.1
CC(=O)N1c2ccc(S(=O)(=O)NCCC(=O)NC3CCCC(C)C3C)cc2CC1C (stereo not given),-39.0*,5.9%,-1.4,14.4,14.4,-5.5
C/C=C(\C)C(=O)Nc1cccc(C2=NOC3(C2)C[C@@H](C(N)=O)N(C(=O)c2cc([N+](=O)[O-])cc([N+](=O)[O-])c2C)C3)c1 (stereo not given in full),-2.8,?,-23.0,7.2,2.4,-1.7
CCOc1ccccc1N/C(=C(/C(Cl)=C(Cl)Cl)[N+](=O)[O-])n1cncn1,-38.7*,?,-6.9,?,1.1,-10.8
CCOc1ccccc1NC(=O)c1c(NC(=O)Cc2ccc(OC)cc2)sc2c1CCC2,6.1,nt,10.8,nt,0.9,4.9
COc1ccc(CNC(=O)CN(C2CCCCC2)S(C)(=O)=O)cc1,-32.4*,-6.2%,-6.9,-17.1,1.8,-8.8
CCC(C)(C)n1nnnc1C(c1cccc(C#N)c1)N1CCN(c2cc(C)ccc2C)CC1 (stereo not given),4.5,4.6%,-7.7,-60.2*,3.0,0.1
COc1cccc(N2CCN(c3ncnc4c3cnn4-c3ccc(C)cc3C)CC2)c1,-6.7,?,38.8*,-16.0,3.5,3.4
C=C(C)Cn1c(SCC(=O)N/N=C/c2cccc(O)c2)nc2ccccc2c1=O,-34.8*,0.3%,3.0,68.0,1.0,-10.8
Cc1ccc(NC(=S)N/N=C/c2ccc([N+](=O)[O-])s2)cc1,9.9,?,3.2,?,31.3*,-4.3
O=c1cc(CSc2nc3ccccc3c(=O)[nH]2)c2ccc(O)cc2o1,-37.3*,?,-10.5,12.4,1.3,-7.2
CC1C(=O)C(C)(C)C(=O)OC1c1ccc([N+](=O)[O-])cc1 (stereo not given),-9.5,-0.8%,-4.6,-3.7,1.2,-2.5
CCOC(=O)c1nn(-c2ccc(C)cc2)c(=O)cc1OCC(=O)Nc1cccc(C)c1,-0.1,0.6%,-8.0,-3.4,6.9,-10.8
CCCCC(=O)NC(=S)NNC(=O)c1ccc(Cl)cc1Cl,-21.0,?,4.7,-3.9,0.1,-0.3
O=c1c2c3c(sc2n(Cc2ccccc2F)c(=O)n1-c1ccc(Cl)cc1)CCCC3,6.6,nt,0.7,nt,-0.5,0.6
CCOc1ccccc1NC(=O)c1nc(S(=O)(=O)Cc2cccc(C)c2)ncc1Cl,-31.3*!,0.7%,-23.5,-95.7*,2.2,-4.5
CC1(C(=O)NS(=O)(=O)c2ccc(Cl)s2)CCN1C(=O)C1(c2ccccc2)CCCC1 (stereo not given),nt,nt,-4.1,0.0,nt,nt
CC1(C(=O)NS(=O)(=O)c2cccc(Cl)c2)CCN1C(=O)CC1CCCCC1 (stereo not given),nt,nt,-11.2,0.0,nt,nt
CCC(C(=O)NCCCN(CC)CC)n1ncn2c(cc3occc32)c1=O (stereo not given),1.8,nt,-6.2,nt,-0.3,2.8
O=C1NC[C@H](c2ccccc2)N(CCCCC2CCCCC2)C1=O,nt,nt,-5.4,-58.3*,nt,nt
SMILES,D1 antag,Chronic BCR inh,D3 ag,D3 antag,D1 ag,D1 PAM
Cc1ccc(C)c(NC(=O)c2cc(=O)c3cc(C)cc(C)c3o2)c1,-3.5,nt,0.9,nt,0.4,1.9
O=C(Nc1ccc(F)cc1)N1CCN(CCc2ccccc2)CC1,nt,0.3%,-4.8,3.0,0.9,-4.4
CCOC(=O)C1=C(C)NC(C)=C(C(=O)OC)C1c1ccco1 (stereo not given),-15.7,0.4%,5.6,-7.6,2.7,-3.4
O=C(CCC(=O)N1CCOc2ccccc21)NCCCN1CCCCC1,4.6,-0.2%,-2.4,10.2,0.7,-7.9
COCCCN1C(=O)C(CC(=O)NCc2cccs2)CC(C(=O)N(C)C)=C1C (stereo not given),nt,nt,1.3,28.5,nt,nt
Nc1[nH]c2cc([N+](=O)[O-])ccc2c1-c1ccccn1,-12.1,?,-2.1,-23.0,65.3*,-12.2
Cc1ccc(N2C(=O)c3cccc4c(N)ccc(c34)C2=O)c2cccnc12,-67.8*,?,-3.0,3.1,334.4*,7.8
O=C(O)c1ccc(/C=C2\SC(=S)N(Nc3ccccc3)C2=O)cc1,-14.5,?,4.6,-10.6,1.5,-2.2
CCOc1ccc(CCn2c(-c3ccco3)nc3ccccc3c2=O)cc1OCC,-20.1,?,35.9*,28.1,0.8,-5.8
COc1cc(/C=C2\SC(=S)N(NC(=O)c3ccc(O)cc3)C2=O)ccc1O,-10.9,0.5%,-3.6,-21.3,124.2*,-7.8
O=S(=O)(c1ccc(NC(=S)N2CCN(c3ccccc3F)CC2)cc1)N1CCOCC1,-31.4*,-0.4%,-0.7,-7.8,10.8,-11.5
Cc1ccc(Nc2nc(N)nc(CSc3nccn3C)n2)c(C)c1,-32.9*,6.3%,-3.2,-20.5,-0.6,-2.1
O=C(Nc1ccc2c(c1)OCO2)Nc1ccc2c(c1)OCO2,2.5,-12.4%,-17.2,-21.7,9.8,3.5
O=C(NCc1ccccc1C(F)(F)F)C1CC(c2cccc(F)c2)=NO1 (stereo not given),-90.5*,?,9.6,17.9,1.2,-9.2
Cc1cccc(C)c1NC(=S)NNc1ncc(C(F)(F)F)cc1Cl,-3.2,?,-1.9,7.2,3.4,-3.4
Cn1cc(/C=C2\SC(=S)N(NC(=O)c3ccccc3Cl)C2=O)c2ccccc21,7.6,-12.7%,-3.1,23.0,18.3,0.8
CCOC(=O)C1=C(CS(=O)(=O)c2ccc(F)cc2)NC(=O)NC1c1ccc(OCC)c(OC)c1 (stereo not given),28.6,nt,-12.9,nt,-2.5,2.0
OC(CN1CCN(c2ccccc2)CC1)c1c[nH]c2ccccc12 (stereo not given),-0.7,?,-8.0,-54.3*,4.7,-8.0
O=C(Cn1cc(S(=O)(=O)Cc2cccc(Cl)c2)c2ccccc21)Nc1ccccc1C(F)(F)F,-10.4,nt,-7.6,nt,4.5,-2.1
COc1ccc(NS(=O)(=O)c2cc(C(=O)N3CCN(C/C=C/c4ccccc4)CC3)ccc2C)cc1,0.5,-1.4%,49.4*,-8.5,8.2,-8.4
Cc1csc(CN(C)C(=O)C2CCC(=O)N(CCCc3ccccc3)C2)n1 (stereo not given),-42.8*,1.9%,-2.4,9.9,6.3,-0.1
CC(C)Cn1cc(C(=O)NCCCN2CCC(C)CC2)c2c3ccccc3n(C)c2c1=O,nt,nt,-42.0,-83.2*,nt,nt

# Screening results: PubChem, National Center for Advancing Translational Sciences (NCATS)
